Assay results as given in PubChem BioAssay AID493220 (National Center for Advancing Translational Sciences (NCATS), 2011).
Results filed as inconclusive are left out. Calls of active or inactive are those of the source. Calls follow the shape of the full dose curve.

biological target: Polyunsaturated fatty acid lipoxygenase ALOX15 (Homo sapiens) (UniProt P16050); assay: Inhibitors of 12-hLO (12-human lipoxygenase): 15hLO-1 Cuvette-Based Inhibition Counterscreen Assay for 12hLO Followup Compounds; conditions: purified 15hLO-1, UV 234 nm product formation
Sequence (P16050 whole entry, looked up): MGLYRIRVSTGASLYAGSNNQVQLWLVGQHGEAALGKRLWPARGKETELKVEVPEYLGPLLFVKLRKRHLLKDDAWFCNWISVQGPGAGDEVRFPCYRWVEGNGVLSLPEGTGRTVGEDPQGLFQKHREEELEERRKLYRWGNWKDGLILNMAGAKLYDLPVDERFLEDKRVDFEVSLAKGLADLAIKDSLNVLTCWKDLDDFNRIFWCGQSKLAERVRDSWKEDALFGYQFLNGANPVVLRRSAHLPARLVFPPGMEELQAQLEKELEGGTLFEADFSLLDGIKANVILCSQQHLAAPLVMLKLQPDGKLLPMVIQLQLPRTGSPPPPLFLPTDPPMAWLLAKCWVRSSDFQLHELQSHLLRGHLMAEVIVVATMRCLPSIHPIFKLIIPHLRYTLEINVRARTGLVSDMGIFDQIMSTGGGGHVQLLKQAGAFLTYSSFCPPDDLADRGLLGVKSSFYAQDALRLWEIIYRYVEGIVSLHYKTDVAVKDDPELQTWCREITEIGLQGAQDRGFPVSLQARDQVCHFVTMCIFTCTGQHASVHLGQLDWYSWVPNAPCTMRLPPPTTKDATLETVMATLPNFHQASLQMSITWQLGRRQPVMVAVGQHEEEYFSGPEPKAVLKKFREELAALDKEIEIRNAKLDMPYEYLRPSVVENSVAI
Protocol: Human lipoxygenase 15hLO-1 is a member of the closely related lipoxygenase family of enzymes which catalyze the site-specific oxidation of arachidonic acid to various hormone precursor molecules and as such is a candidate for drug development in a variety of disease areas, such as cancer and inflammation. The enzyme activity of 15hLO-1 was determined by a direct measurement of product formation by monitoring the absorbance at 234 nm in a 2 mL cuvette. IC50 values of inhibitors were obtained by measuring the enzymatic rate at a variety of concentrations (Carroll et al, Segraves et al). A purified preparation of human 15hLO-1 was supplied by Professor Ted Holman, University of California, Santa Cruz. This assay was run against 12hLO followup compounds with the goal of identifying selective 12hLO inhibitors. Assay Provider: Holman, T.R., University of California, Santa Cruz Screening Center PI: Austin, Christopher P. Screening Center: NIH Chemical Genomics Center
For control experiments, 2 mL of substrate buffer (10 uM arachidonic acid / 25 mM HEPES / 0.01% (v/v) Triton X-100, pH 8.0) was aliquoted in a cuvette with a magnetic stir bar. After equilibrium was ensured, an aliquot of inhibitor solvent was added (DMSO), and equilibrium was once again assured. The reaction was started by adding enzyme to the cuvette and the reaction was followed until completed. The inhibition experiments were performed as above, except the actual inhibitory compound was added instead of vehicle. To achieve an IC50, typically 5 concentrations of the inhibitor were studied. If the inhibitor concentration was constant, then five different reaction volumes were used. Step \ Parameter \ Value \ Description 1; UV-Vis; 234 nm; Equilibration 2; Reagent; 2 mL; Substrate buffer 3; UV-Vis; 234 nm; Equilibration 4; Reagent; varies; Compound 5; UV-Vis; 234 nm; Equilibration 6; Reagent; 50-200 nM; Enzyme 12-hLO 7; UV-Vis; 234 nm; Enzymatic reaction Step \ Notes 1; Blank cuvette to air. 2; 10 uM AA, 25 mM HEPES, 0.01% Triton X-100, pH 8. 3; No change in absorbance ensured. 4; Compound vehicle or compound in various concentrations depending on potency. 5; No change in absorbance ensured. 6; Enzyme concentration to achieve reaction rate between 0.02 and 0.04 AU/s. 7; Enzymatic reaction visualized until completion.

Compound | outcome | Potency
CCOC(=O)Cc1cc(=O)n(-c2nc3ccccc3s2)[nH]1 | inactive | –
O=C(/C=C/c1ccc(O)c(O)c1)c1ccc(S(=O)(=O)N2CCCCCC2)cc1 | – | 1.31 µM (active)
Cc1ccc(C(=O)Nc2nnc(-c3ccco3)o2)cc1C | inactive | –
c1ccc(-c2nc(NCc3cccnc3)c3oc4ccccc4c3n2)cc1 | – | 31 µM (active)
Oc1ccc(C2=Nn3c(nnc3-c3ccco3)SC2)cc1O | – | 39.1 µM (active)
Cc1cc(Cl)cc(Cl)c1OCC(=O)NCc1ccco1 | – | 88.6 µM (active)
CCc1ccc(S(=O)(=O)/N=C2/C=C(Sc3ncn[nH]3)C(=O)c3ccccc32)cc1 | – | 9.52 µM (active)
Cc1ccc(NC(=O)Nc2cccs2)c(Cl)c1 | – | 58.8 µM (active)
COc1cc(CNc2ccc(O)cc2)cc(Br)c1OCc1ccccc1F | inactive | –
CSCCC(NC(=O)c1ccc(Cl)cc1)C(=O)OCC(=O)Nc1ccc(C#N)cc1 (stereo not given) | – | 46.2 µM (active)
COc1ccc(NC2=NCC(Cc3ccc(Br)cc3)S2)cc1 (stereo not given) | – | 8.89 µM (active)
CC1=NN(c2ccc(Cl)cc2)C(=O)C1C(c1ccccc1O)c1c(C)[nH]n(-c2ccc(Cl)cc2)c1=O (stereo not given) | – | 20 µM (active)
Cc1ccc(S(=O)(=O)Nc2nc(C)c(NC(=O)Nc3ccc(Cl)cc3Cl)s2)cc1 | inactive | –
Oc1ccc(Cl)cc1-c1cc(-c2ccco2)[nH]n1 | – | 2.03 µM (active)
O=S(=O)(Nc1ccc(O)c(Sc2nc3ccccc3s2)c1)c1ccc(Cl)cc1 | – | 12.6 µM (active)
Cc1[nH]nc(-c2ccc(O)cc2O)c1-c1ccc(Cl)cc1 | – | 9.99 µM (active)
N#CC1=C(N)Oc2n[nH]c(-c3cccs3)c2C1C1CCCCC1 (stereo not given) | – | 9.33 µM (active)
Oc1ccccc1-c1cc(-c2cccc(F)c2)n[nH]1 | – | 4.81 µM (active)
Oc1ccc(-c2nc(-c3ccc(O)c(O)c3)cs2)cc1 | – | 0.61 µM (active)
O=C(Nc1nnc(-c2ccc(Cl)cc2)o1)c1ccccc1Br | inactive | –

Compound | outcome | Potency
COc1ccc(-c2[nH]ncc2-c2ccc(Cl)cc2)c(O)c1 | – | 6.81 µM (active)
CSc1ccc(S(=O)(=O)Nc2ccc(S(=O)(=O)Nc3ccc(C)cc3)cc2)cc1 | – | 45 µM (active)
CCOc1ccc(-c2[nH]ncc2Oc2cccc(OC)c2)c(O)c1 | – | 2.96 µM (active)
COc1ccc(Cc2nc(C(=O)Nc3ccc(OC)cc3)cs2)cc1 | – | 8.84 µM (active)
O=C(CSc1n[nH]c(-c2ccccc2)n1)c1ccc(O)c(O)c1 | – | 5.77 µM (active)
CC(Oc1ccc(Cl)cc1Cl)C(=O)NC1=NN(c2ccccc2)C(=O)C1 (stereo not given) | – | 65 µM (active)
COc1ccc(C(Nc2ccccn2)c2c(NC(=O)c3ccco3)sc(C)c2C)cc1 (stereo not given) | – | 62.7 µM (active)
O=C(Nc1nnc(-c2ccccn2)o1)c1ccc(Br)cc1 | inactive | –
Oc1ccccc1-c1cc(-c2ccccc2Cl)[nH]n1 | – | 1.62 µM (active)
CN(C)c1nccc(N(Cc2ccccc2)Cc2ccccc2)c1C#N | – | 17.7 µM (active)
Oc1ccc(CN2CCCc3ccccc32)c2cccnc12 | – | 81.3 µM (active)
COc1ccc(-c2n[nH]c(C)c2-c2ccc(Cl)cc2)c(O)c1 | – | 3.51 µM (active)
COc1ccc(-c2n[nH]c(C(F)(F)F)c2-c2cc3ccccc3o2)c(O)c1 | – | 6.5 µM (active)
COc1cccc(-c2cnc(NCc3cc(Cl)ccc3O)n2C)c1 | – | 32.9 µM (active)
CC1=NN(c2ccc(Cl)cc2)C(=O)C1C(c1cccc(O)c1)c1c(C)[nH]n(-c2ccc(Cl)cc2)c1=O (stereo not given) | – | 22.8 µM (active)
O=C1c2ccccc2NC(c2ccc(Cl)cc2Cl)N1O (stereo not given) | – | 37.4 µM (active)
COc1ccc2nc(NC(=O)c3cccc(OCc4c(C)noc4C)c3)sc2c1 | – | 33.6 µM (active)
CCOC(=O)CNC(c1ccccc1)c1cc(Br)ccc1NC(=O)CCN1CCOCC1 (stereo not given) | inactive | –
O=C(Nc1nnc(C2=COCCO2)o1)c1ccc(Cl)cc1 | inactive | –
COc1ccc(C(=O)Nc2cc(C(=O)c3ccccc3)c(C)oc2=O)cc1 | inactive | –
